Screening data: PubChem BioAssay, National Center for Advancing Translational Sciences (NCATS)
Only some compounds are listed: those with a hit (about 9.5% of all), similar ones and a draw of the others.
RE007 growth inh – less growth of the S. pombe RE007 Vpr strain. S. pombe RE007 Vpr strain, BacTiter-Glo ATP luminescence, 24 h. Potency, µM (doses to about 92.2 µM), most hits filed as inhibitors. 360,000 tested, 0.21% active; active = well fitted falling curve with a large enough effect; inconclusive = small, poorly fitted or top-dose-only effect; inactive = no such curve, though single readings can be large or run the other way; note: nearly all actives have a fitted effect of over 50% in size
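Fission yeast RE007 carrying one integrated HIV-1 vpr copy, seeded at OD 0.01 in PMG+AL medium with 23 nL pinned compound. Grown 24 h at 30 degrees; viability read by BacTiter-Glo luminescence after 5 min.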
SARS PLpro yeast – blocks SARS-CoV papain-like protease in a yeast assay; S. cerevisiae expressing SARS-CoV PLpro, growth rescue; Potency, µM (doses to about 32.9 µM), usual class: activators; 330,000 tested, 0.19% active; AID 485353; note: nearly all actives have a fitted effect of over 55% in size
Pf growth 48h – inhibits P. falciparum growth in the first generation, 48 h. P. falciparum luciferase growth in erythrocytes, 48 h. Potency, µM (doses to about 28.7 µM), hits mostly inhibitors. 310,000 tested, 5.9% active; active = well fitted inhibition curve with a large enough effect; inconclusive = small, poorly fitted or top-dose-only effect, or another doubt; inactive = no such curve, though single readings can be large or run the other way
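Luciferase-expressing parasites in RBCs, 2% Hct / 0.1% parasitemia final; RPMI 1640 + 0.5% Albumax; 37 C, 5% CO2, one generation; luminescence read-out, lower signal = inhibition.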
NS1 inh – blocks influenza NS1 protein function. Potency, µM (highest dose often 46.1 µM). 270,000 tested, 0.4% active. AID 2326; note: actives are rising curves; nearly all actives have a fitted effect of over 50% in size
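In this qHTS, NS1 from influenza A is expressed in budding yeast, where it slows growth. Cells are switched from glucose to 2% galactose medium (pH 6.0, -URA), treated with compound, and growth recovery is read at OD600.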
Pf growth 96h – P. falciparum growth inhibition at 96 hours; 320,000 tested, 6.9% active; P. falciparum luciferase reporter growth, 96 h; Potency, µM (titrated, usually from 28.7 µM), actives largely listed as inhibitors; active = well fitted inhibition curve with a large enough effect; inconclusive = small, poorly fitted or top-dose-only effect, or another doubt; inactive = no such curve, though single readings can be large or run the other way
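P. falciparum expressing integrated firefly luciferase grown in erythrocytes (2% hematocrit, 0.05% parasitemia final) with compounds for 96 hours at 37 C, 5% CO2. Growth inhibition read as loss of luminescence after adding luciferase detection reagent.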
Of the large screens only hits and unclear results are named; the others gave an inactive call. Unless noted, calls come from the whole dose curve.

CCCNC(=O)c1ccc2nc(-c3ccccc3)c(-c3ccccc3)nc2c1	Pf growth 48h 5.2µM, Pf growth 96h inconclusive
C#CC[N+](C)(C)C(C#Cc1ccccc1)CC=C (stereo not drawn)	Pf growth 48h 9.28µM, Pf growth 96h 5.86µM
NC(=O)c1nn2c(C(F)(F)F)cc(-c3ccccc3)nc2c1Br	Pf growth 96h inconclusive (no result: SARS PLpro yeast)
Cc1ccc(C(=O)N/C(=C\c2cn(C)c3ccccc23)C(=O)NCCN2CCOCC2)cc1	Pf growth 48h inconclusive, Pf growth 96h inconclusive (no result: SARS PLpro yeast)
Cc1cc2c3c(c1C)C1(C(=O)N3C(C)(C)CC2C)C(C#N)=C(N)Oc2cc(O)ccc21 (stereo not drawn)	Pf growth 96h 10.4µM (no result: Pf growth 48h)
CCC1=C(OC(=O)N(CC)CC)N2C(=O)OC(=NCCc3c[nH]c4ccccc34)[C@]2(Cc2ccccc2)[C@H]2C1=CC[C@H]1C(=O)NC(=O)[C@H]12	Pf growth 48h inconclusive, Pf growth 96h 12µM
CC1CCN(C(=O)CCC(=O)Nc2nnc(C(F)(F)F)s2)CC1	none
Cc1cccc(N2CCN(C(=O)C3CCC(=O)N(Cc4ccccc4F)C3)CC2)c1C (stereo not drawn)	RE007 growth inh inconclusive, Pf growth 48h 9.3µM, Pf growth 96h 10µM
COc1cc(OC)c(NC(=O)C2CCN(S(=O)(=O)c3ccc4c(c3)CC(C)N4C(C)=O)CC2)cc1Cl (stereo not drawn)	none
COc1cccc(CN2CCC(n3nccc3NC(=O)CCOc3ccccc3)CC2)c1O	none (no result: SARS PLpro yeast, Pf growth 48h, NS1 inh, Pf growth 96h)
C=CCn1cnc2c(oc3ccccc32)c1=O	none
COCCCNC(=O)c1c(N)n(/N=C/c2cccnc2)c2nc3ccccc3nc12	Pf growth 48h inconclusive
CCN(CC)c1ccc2nc3ccccc3[n+](CC)c2c1	RE007 growth inh 2.8µM, Pf growth 96h inconclusive
Cc1cc(-c2ccccc2)nc(N(C)NC(=O)c2cccc(C(F)(F)F)c2)c1S(C)(=O)=O	Pf growth 96h 3.7µM (no result: Pf growth 48h)
CCCCCCC(O)(c1ccccc1)C(CN1CCOCC1)c1ccccc1 (stereo not drawn)	Pf growth 48h 3.3µM
COc1cc(C(=O)Nc2ccc(N3CCCS3(=O)=O)cc2)c([N+](=O)[O-])cc1OC	none (no result: NS1 inh)
Cc1cccc(NC(=O)c2sc3nc(N)c(C#N)cc3c2N)c1	Pf growth 48h inconclusive, Pf growth 96h inconclusive
Cn1c(O)c(C(=NCCc2c[nH]c3ccccc23)c2ccccc2)c(=O)n(C)c1=O	Pf growth 48h 9.28µM, Pf growth 96h inconclusive
CC(C)c1nc(SCC(=O)NCc2ccc3c(c2)OCO3)c2c(=O)n(C)c(=O)n(C)c2n1	none (no result: RE007 growth inh, SARS PLpro yeast, Pf growth 48h, Pf growth 96h)
Cc1ccc(Sc2ncccc2COC(=O)NC(C)C)cc1	none (no result: NS1 inh)
CCCCCNc1nc(N2CCCC2)c2c(c1C#N)CCN(C)C2	Pf growth 48h 4.1µM
COc1ccc(-c2cc(C(=O)Nc3ccc(S(=O)(=O)Nc4onc(C)c4C)cc3)c3ccccc3n2)cc1	Pf growth 48h 11.7µM, Pf growth 96h inconclusive
CC(Oc1ccccc1C(N)=O)C(=O)Nc1ccc(S(=O)(=O)N2CCCC2)cc1 (stereo not drawn)	Pf growth 48h inconclusive, Pf growth 96h inconclusive (no result: NS1 inh)
COc1ccc(CC(=O)N2CCC(Nc3nc4ccccc4n3Cc3ccc(F)cc3)CC2)cc1	Pf growth 48h 4.1µM, Pf growth 96h 9.3µM
CCCc1cc(=O)[nH]c(SCC(=O)N2c3ccccc3CC2C)n1 (stereo not drawn)	none (no result: Pf growth 48h, NS1 inh, Pf growth 96h)
CCNC(=O)C1(C)CCN(C(=O)c2c(F)ccc(C)c2F)C1 (stereo not drawn)	none (no result: SARS PLpro yeast, Pf growth 48h, NS1 inh, Pf growth 96h)
NS(=O)(=O)c1ccc(CCNC(=O)CNC(=O)C2CCCCC2)cc1	Pf growth 96h 12µM
CCCCCOc1ccc(NC2=CC(=O)CCC2)cc1	Pf growth 48h 13µM, Pf growth 96h inconclusive
Cc1c(Cl)cccc1NS(=O)(=O)c1c(C(=O)N2CCOCC2)c(C)n(C)c1C	NS1 inh inconclusive
COc1cc2c(cc1OC)CN(C(=O)c1nn(Cc3ccccc3)c(=O)c3ccccc13)CC2	Pf growth 48h 10.4µM, Pf growth 96h inconclusive (no result: NS1 inh)
Cc1ccc(C(C)n2cc(C(=O)NCc3ccccn3)nn2)cc1 (stereo not drawn)	none (no result: NS1 inh)
CN(Cc1ccc(C(C)(C)C)cc1)C(=O)C1CCN(C(=O)Nc2ccccc2)CC1	Pf growth 48h 10µM, Pf growth 96h 13µM (no result: NS1 inh)
CCCCN(C)CCCNC(=O)C1CC(=O)N(Cc2ccc(OC)cc2)C1 (stereo not drawn)	Pf growth 96h 12µM (no result: SARS PLpro yeast)
CN(C)CCCN(C(=O)C1COc2ccccc2O1)c1nc2cc3c(cc2s1)OCO3 (stereo not drawn)	none
COc1ccc(CC(=O)NCCS(=O)(=O)N2CCN(c3ccccc3OC)CC2)cc1	none (no result: NS1 inh)
NC(=O)C[C@H](N)C(N)=O	none (no result: RE007 growth inh, SARS PLpro yeast, Pf growth 48h, Pf growth 96h)
CCCOc1cccc(C(=O)N/N=C/c2coc3ccccc3c2=O)c1	SARS PLpro yeast inconclusive, Pf growth 96h 13.1µM
CNC(=S)N(Cc1cc2ccc(OC)cc2[nH]c1=O)CC1CCCO1 (stereo not drawn)	Pf growth 96h 13.1µM
COc1ccc(-c2nc(CS(=O)CC(=O)NCc3ccc(Cl)cc3)c(C)o2)cc1OC (stereo not drawn)	Pf growth 96h inconclusive
Cc1cccc(OCC(=O)Nc2nnc(S(=O)(=O)N3CCCCCC3)s2)c1	Pf growth 96h 12µM
Cc1ccc(-n2[nH]c(C)c(/C=N/c3ccccn3)c2=O)cc1	RE007 growth inh inconclusive
O=C(Nc1ccc2c(c1)OCCO2)C(CCc1ccccc1)N1CCC(Cc2ccccc2)CC1 (stereo not drawn)	none (no result: SARS PLpro yeast, Pf growth 48h, NS1 inh, Pf growth 96h)
COc1ccccc1/C=C/CN1CCCC(CCC(=O)NCc2ccccc2F)C1 (stereo not drawn)	Pf growth 48h inconclusive, Pf growth 96h inconclusive
CCN1CCN(c2ncnc3scc(-c4ccc(OC)cc4)c23)CC1	none
CCOc1ccc(C(c2nnnn2C(C)(C)C)N2CCN(C(=O)c3ccco3)CC2)cc1 (stereo not drawn)	Pf growth 48h inconclusive
O=C(c1cccc(S(=O)(=O)N2CCCCC2)c1)N1CCN(S(=O)(=O)c2ccc(F)cc2)CC1	Pf growth 96h 9.3µM (no result: Pf growth 48h)
CC(C)NC(=O)C1C(c2ccc(C(F)(F)F)cc2)=Nc2ccccc2N1C(=O)c1cccc(C(F)(F)F)c1 (stereo not drawn)	none (no result: SARS PLpro yeast, Pf growth 48h, NS1 inh, Pf growth 96h)
Cc1ccc2sc(N(CCCN(C)C)C(=O)CCS(=O)(=O)c3ccccc3)nc2c1C	Pf growth 96h 6.57µM
CCc1ccccc1OCC(=O)NNCC(=O)Nc1cccc(C#N)c1	Pf growth 48h inconclusive (no result: NS1 inh)
C=CCNc1nc(N2CCOCC2)nc(N2CCOCC2)n1	Pf growth 96h 13.1µM
c1ccc(Cn2c[n+](Cc3ccccc3)c3ccccc32)cc1	Pf growth 48h inconclusive, Pf growth 96h 6.57µM
CSc1sc(C(=O)NCC2CC2)cc1S(=O)(=O)C(C)C	Pf growth 48h 2.3µM
CCOc1ccc(CNC(=O)c2ccc(Sc3ccc(C)cc3)c(NC(C)=O)c2)cc1OC	Pf growth 96h 12µM
COc1cc(/C=C2\C(=N)N3N=CSC3=NC2=O)ccc1OS(=O)(=O)c1ccccc1[N+](=O)[O-]	Pf growth 96h 4.1µM
